# Read-outs that look alike come from different tables or passages of the source. About 3,200 (25%) of roughly 13,000 compounds showed an effect of 50% or more. Some of the results follow.
# Test system: P. falciparum stage V gametocytes
# Design: BacTiter-Glo ATP luminescence viability of purified stage V gametocytes in 384-well plates, per cent inhibition versus DMSO
# Conditions: 48 h, 5 µM, inhibitor
Structure (SMILES),% Inhibition [%],% Inhibition (% Inhibition) [%]
Cc1cc(N(C)C)nc(Nc2ccc(NC(=O)C(C)Oc3ccccc3)cc2)n1 (stereo not drawn) [TCMDC-124974],7.49,
CC1CCN(c2nc(C(=O)Nc3cccc4c3CCCC4)c(C(C)C)s2)CC1 [TCMDC-134662],11.59,
COc1ccc(NC(=O)[C@H](Cc2ccccc2)Nc2cc(C)nc(NCC3CCCCC3)n2)cc1 [TCMDC-134929],14.59,
CCC(C)(C)C1CCc2nc(N)nc(N)c2C1 (stereo not drawn) [TCMDC-137870],-20.62,
CCN(CC)c1cc(C)c2cc(NC(=O)c3cc(=O)c4ccccc4o3)ccc2n1 [TCMDC-123592],0.01985,
COc1ccc2ncc(F)c(CCN3CC(O)C(CNCc4nc5c(cc4Cl)OCC(=O)N5)C3)c2n1 (stereo not drawn) [TCMDC-136079],,2.766
CN1CCCC(CN2CCN(Cc3ccc(-c4cccc(-c5nc6ccccc6[nH]5)c4)cc3)CC2)C1 (stereo not drawn) [TCMDC-133916],44.74,
CN(c1ccccc1C(=O)Nc1cc(Cl)ccc1Oc1ccccc1)S(=O)(=O)c1ccccc1 [TCMDC-124364],33.71,
CN1CCN(c2ccnc3ccc(NC(=O)Nc4ccc(-c5ccncc5)c(C#N)c4)cc23)CC1 [TCMDC-139268],80.15,
CC1(CCN2CCC(c3c[nH]c4cnccc34)CC2)CCCc2c(Br)cccc2C1=O (stereo not drawn) [TCMDC-141171],95.16,
CCOc1cc(CC)ccc1C1CCN(CCN2CCC(NC(=O)c3ccc(-c4ccc(C#N)cc4)cc3)CC2)CC1 [TCMDC-138829],12.51,
CC(C)[C@H](NC(=O)c1ccc(O)c(-c2ccc(Cl)c(Cl)c2)c1)C(=O)NCCN1CCCCC1 [TCMDC-140858],1.563,
CNC(=O)CNC(=O)COc1cccc2ccccc12 [TCMDC-131646],8.257,
CCn1c(-c2nonc2N)nc2c(-c3ccccc3)ncc(OCCCNCCCN3CCOCC3)c21 [TCMDC-135858],109,
CCN(CC(C)O)C(=O)c1ccc(-c2cccc(-c3nc4cccc(C)c4[nH]3)c2)cc1 (stereo not drawn) [TCMDC-132502],84.23,
Cc1cc(C2CCN(CCCCNC(=O)c3ccc(NC(=O)c4ccc(Cl)cc4)cc3)CC2)c(C)cc1OCc1ccccn1 [TCMDC-138306],24.78,
O=C(NCCCc1ccccc1)c1ccc(O)c(-c2cc(Cl)cc(Cl)c2)c1 [TCMDC-140159],-73.77,
COc1ccccc1CCNc1ncnc2c1[nH]c1ccc(F)cc12 [TCMDC-124556],39.14,
CCCCn1c(C(C)Oc2ccc(Cl)cc2Cl)nc2cc(S(N)(=O)=O)ccc21 (stereo not drawn) [TCMDC-125564],8.97,
COc1cc(C(=O)N2N=C(c3c(-c4ccccc4)c4cc(Br)ccc4[nH]c3=O)CC2c2cccc([N+](=O)[O-])c2)cc(OC)c1OC (stereo not drawn) [TCMDC-124218],43.01,
c1ccc2c(NCCCCCCCNc3ccnc4ccccc34)ccnc2c1 [TCMDC-137897],122.9,
O=C(Nc1ccc(OC2CCN(Cc3ccco3)CC2)c(Cl)c1)c1ccc2ncccc2c1 [TCMDC-133984],86.08,

Structure (SMILES),% Inhibition [%],% Inhibition (% Inhibition) [%]
Nn1c(=O)oc2ccc(Cl)cc2c1=O [TCMDC-125519],8.283,
O=C1CCCN1CCCNCc1cccc(-c2ccc(-c3nc4ccc(C(F)(F)F)cc4[nH]3)cc2)c1 [TCMDC-132761],-39.05,
COc1cc(Cc2cnc(N)nc2N)cc(OCCCCCCN2C(=O)c3ccccc3C2=O)c1OC [TCMDC-138043],3.318,
c1ccn2c(Sc3ncnc4sccc34)ncc2c1 [TCMDC-124602],29.96,
COc1ccc(CN2CCN(Cc3cc(Cl)ccc3O)CC2CCO)c(C)c1C (stereo not drawn) [TCMDC-124638],-22.47,
CCOC(=O)c1ccc(N2CCCCC2)c(NC(=O)C(Cl)(Cl)Cl)c1 [TCMDC-125786],-22.75,
CCOC(=O)c1ccc(N2CCN(c3cc(Cl)ccc3C)CC2)c(NC(=O)Nc2ccc(Cl)c(Cl)c2)c1 [TCMDC-124007],-37.8,
CCOC(=O)c1ccc(N=C2SC(=Cc3cc(Br)ccc3O)C(=O)N2C)cc1 [TCMDC-125656],2.309,
COc1ccc2c(c1)[nH]c1c(C=Cc3ccccc3)nccc12 [TCMDC-125877],-0.575,
Cc1cccc2nc(-c3ccc(-c4ccc(NC(=O)Nc5cccc(C#N)c5)cc4)s3)[nH]c12 [TCMDC-133189],17.89,
COc1ccc(NC(=O)/C=C/c2ccc(-c3ccc(-c4noc(C)n4)cc3)cc2)cc1OCCN(C)C [TCMDC-138985],62.93,
CCCCc1ccc(-c2ccc(-c3c(C)[nH]c(C)c(Br)c3=O)cn2)cc1 [TCMDC-135687],10.67,
COC1(C)Oc2ccc3cccc([N+](=O)[O-])c3c2C1=O (stereo not drawn) [TCMDC-131378],-5.605,
CCN(c1ccc(O)c(CN2CCCCC2)c1)c1ccc([N+](=O)[O-])cn1 [TCMDC-138001],10.77,
O=C(/C=C/c1ccc(Cl)c(Cl)c1)NCCCCCN1CCC(NC(=O)Nc2ccc(Cl)cc2Cl)CC1 [TCMDC-135729],-21.32,
CC(C)C1C(O)=C(c2ccc3ccccc3c2)C(=O)N1Cc1ccsc1 (stereo not drawn) [TCMDC-141810],16.73,
CCCCCCCN1CCC(NC(=O)Nc2ccnc3ccc(OC)cc23)C(CO)C1.O=C(O)C(=O)O (stereo not drawn) [TCMDC-139969],-36.82,
CC1CN(c2cnn(Cc3cccc(NC(=O)Nc4cccc(C(F)(F)F)c4)c3)c(=O)c2Cl)CC(C)N1 (stereo not drawn) [TCMDC-141933],-18.84,
O=C(/C=C/c1cc([N+](=O)[O-])ccc1Cl)N1CCC(CCN2CCC(c3c[nH]c4ccccc34)CC2)CC1 [TCMDC-139911],95.76,
Cc1cc(OCCCN2CCCCC2)ccc1NC(=O)COc1ccc(Cl)cc1C(=O)c1cc(C#N)cc(C(F)(F)F)c1 [TCMDC-134827],50,
NC(=O)c1ccccc1OCC(=O)Nc1cccc(-c2ccc(-c3nc4ccccc4[nH]3)cc2)c1 [TCMDC-132128],7.419,
O=C(NC1CCC(CN2CCC(c3c[nH]c4ccccc34)CC2)CC1)c1cc(-c2ccccc2Cl)oc1C(F)(F)F (stereo not drawn) [TCMDC-140358],4.446,

Structure (SMILES),% Inhibition [%],% Inhibition (% Inhibition) [%]
Cc1cnc(Nc2ccccc2)nc1NCCC(=O)Nc1ccccc1 [TCMDC-134914],19.34,
CCOC(=O)c1ccc2nc(-c3ccc(C(=O)NCc4ccc(C(C)(C)C)cc4)cc3)[nH]c2c1 [TCMDC-140576],-8.95,
O=S(=O)(NCCN1CCCC1)c1ccc(-c2cccc(CNC3Cc4ccccc4C3)c2)cc1 [TCMDC-132215],70.89,
FC(F)(F)c1cccc(NC(=S)NN=Cc2ccccn2)c1 [TCMDC-123509],31.63,
Cc1cc2ncn(-c3ccnc(N4CCN(CCCN5CCCC5)CC4)n3)c2cc1C [TCMDC-136311],9.256,
O=C(Nc1cccc(CN2CCCN(CC3CCCCC3)CC2)c1)c1cc2ccccc2s1 [TCMDC-141863],-96.88,
Nc1nc(N)c2c(Cc3ccccc3)cccc2n1 [TCMDC-137764],-5.935,
COc1cc(Cc2cnc(N)nc2N)ccc1OCc1cccc(Oc2ccccc2)c1 [TCMDC-138681],-11.55,
CCCOc1ccccc1-c1nc2[nH]c3c(c2c(=O)[nH]1)CCN(C)C3 [TCMDC-138173],5.306,
CCN1CCC(N(Cc2ccc(-c3ccc(C(F)(F)F)cc3)cc2)C(=O)Cn2c(CCc3cccc(F)c3F)nc(=O)c3ccccc32)CC1 [TCMDC-141048],116.3,
NC1=NC(Cc2ccccc2)(c2ccncc2)C(=O)N1CCCc1ccccc1 (stereo not drawn) [TCMDC-136557],2.084,
COc1cccc(CNC(=O)c2cnc(N3CCN(c4ccncc4)CC3)c(Cl)c2)c1 [TCMDC-134628],35.94,
CN(C)CC1CCCN1Cc1ccccc1-c1cnn(C)c(=O)c1Oc1cccc(C#N)c1 (stereo not drawn) [TCMDC-135097],-59.69,
Cc1cccc2nc(-c3cccc(-c4cccc(CNCC5CCCO5)c4)c3)[nH]c12.O=C(O)C(F)(F)F (stereo not drawn) [TCMDC-133104],76.66,
COc1cc(C)ccc1N1CCN(CCCCNC(=O)c2ccc(NC(=O)c3ccc(Cl)cc3)cc2)CC1 [TCMDC-138374],-7.22,
Clc1cccc(Nc2ccc3c(N4CCCCC4)ncnc3n2)c1 [TCMDC-134937],52.12,
CCOc1cc(C(=O)NC2CC(C)(C)NC(C)(C)C2)ccc1-c1nc2ccc(Cl)cc2[nH]1 [TCMDC-140404],39.53,
CCOc1ccc(C(=O)Nc2cc(Br)c3c(c2)CNCC3)cc1Cl [TCMDC-139730],27.05,
O=C(NC(NC(=S)Nc1ccc([N+](=O)[O-])cc1)C(Cl)(Cl)Cl)c1cccc(Cl)c1 (stereo not drawn) [TCMDC-124130],-46.64,
CCc1cn2c3c(cc(C(=O)N[C@@H](Cc4ccccc4)[C@H](O)CNC4CCCCC4)cc13)N(C)S(=O)(=O)C2 [TCMDC-135389],12.74,
O=C(Nc1ccc2c(c1)CCC2)c1ccc(CN2CCCN(Cc3cccc(O)c3)CC2)cc1 [TCMDC-136388],-14.41,
CCCCCOc1ccc(C(O)C(CN2CCCCC2)c2ccccc2)cc1 (stereo not drawn) [TCMDC-124165],1.137,
